Test results published in PubChem BioAssay AID1159580 (chemical genetic matrix, 2015).
Out of some 5,500 compounds screened, about 2,000 (36%) were called active. Not shown: some 18% with an inconclusive outcome. This is one part of the list. Unmarked numbers belong to inactive results. Rule as the data show it: active = normalized growth mostly below about 0.91 (no sharp cut-off); inconclusive = no clear call, values can overlap the other calls; inactive = mostly above about 0.92.

Experiment: chemical genetic growth profiling, strain panel (AID 1159580);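 also: tested at 20 µM; growth read once vehicle control cultures reached saturation at 30 °C; 1 = growth at the plate median or of vehicle wells; lower values mean less growth of the strain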
Settings: S. cerevisiae deletion strains, growth OD
[1] = locus YDL101C, strain DUN1, active compounds read low
[2] = locus YHR030C, strain SLT2, active compounds read low

Q: For `O=C(Oc1ccc(C2SCCS2)cc1)c1cccs1`, which normalized growth (locus YAR019C, strain CDC15, active compounds read low) is on record?
A: 1

Q: And the normalized growth (locus YBL105C, strain PKC1, active compounds read low)?
A: 1.01

Q: What about the normalized growth (locus YBR135W, strain CKS1, active compounds read low) of the same compound?
A: 0.997

Q: What about the normalized growth (locus YBR136W, strain MEC1, active compounds read low) of the same compound?
A: 1.01

Q: What about the normalized growth (locus YBR160W, strain CDC28, active compounds read low) of the same compound?
A: 1

Q: What about the normalized growth (locus YDL017W, strain CDC7, active compounds read low) of the same compound?
A: 0.999

Q: What about the normalized growth (locus YDL028C, strain MPS1, active compounds read low) of the same compound?
A: 0.993

Q: And the normalized growth [1]?
A: 1.01

Q: And the normalized growth (locus YDL108W, strain KIN28, active compounds read low)?
A: 0.996

Q: What about the normalized growth (locus YDL132W, strain cdc53, active compounds read low) of the same compound?
A: 0.995

Q: What about the normalized growth (locus YDL214C, strain PRR2, active compounds read low) of the same compound?
A: 0.775

Q: What about the normalized growth (locus YDR052C, strain DBF4, active compounds read low) of the same compound?
A: 1.01

Q: And the normalized growth (locus YDR054C, strain cdc34, active compounds read low)?
A: 1

Q: And the normalized growth (locus YDR226W, strain ADK1, active compounds read low)?
A: 1

Q: And the normalized growth (locus YDR477W, strain SNF1, active compounds read low)?
A: 0.818

Q: What about the normalized growth (locus YER123W, strain YCK3, active compounds read low) of the same compound?
A: 0.812

Q: And the normalized growth (locus YER133W, strain GLC7, active compounds read low)?
A: 0.834

Q: What about the normalized growth (locus YFL009W, strain cdc4, active compounds read low) of the same compound?
A: 1

Q: What about the normalized growth (locus YFL029C, strain CAK1, active compounds read low) of the same compound?
A: 1.02

Q: What about the normalized growth (locus YFR003C, strain YPI1, active compounds read low) of the same compound?
A: 1.01

Q: What about the normalized growth (locus YFR019W, strain FAB1, active compounds read low) of the same compound?
A: 0.689 (active)

Q: And the normalized growth (locus YFR028C, strain CDC14, active compounds read low)?
A: 0.988

Q: What about the normalized growth (locus YGR040W, strain KSS1, active compounds read low) of the same compound?
A: 0.869

Q: And the normalized growth (locus YGR052W, strain FMP48, active compounds read low)?
A: 0.821

Q: And the normalized growth (locus YGR092W, strain DBF2, active compounds read low)?
A: 0.768

Q: And the normalized growth [2]?
A: 0.667 (active)

Q: What about the normalized growth (locus YHR079C, strain IRE1, active compounds read low) of the same compound?
A: 0.678

Q: And the normalized growth (locus YHR082C, strain KSP1, active compounds read low)?
A: 0.716

Q: And the normalized growth (locus YHR205W, strain SCH9, active compounds read low)?
A: 0.936

Q: What about the normalized growth (locus YIL147C, strain SLN1, active compounds read low) of the same compound?
A: 1

Q: What about the normalized growth (locus YJL095W, strain BCK1, active compounds read low) of the same compound?
A: 0.572

Q: What about the normalized growth (locus YJL128C, strain PBS2, active compounds read low) of the same compound?
A: 0.951

Q: What about the normalized growth (locus YJL157C, strain FAR1, active compounds read low) of the same compound?
A: 0.716

Q: What about the normalized growth (locus YJR016C, strain ILV3, active compounds read low) of the same compound?
A: 1

Q: What about the normalized growth (locus YJR066W, strain TOR1 (second series), active compounds read low) of the same compound?
A: 0.884

Q: And the normalized growth (locus YJR066W, strain TOR1, active compounds read low)?
A: 0.684

Q: What about the normalized growth (locus YKL048C, strain ELM1, active compounds read low) of the same compound?
A: 0.937

Q: What about the normalized growth (locus YKL067W, strain YNK1, active compounds read low) of the same compound?
A: 0.684 (active)

Q: What about the normalized growth (locus YKL101W, strain HSL1, active compounds read low) of the same compound?
A: 0.852

Q: And the normalized growth (locus YKL193C, strain SDS22, active compounds read low)?
A: 0.997

Q: And the normalized growth (locus YKL203C, strain TOR2, active compounds read low)?
A: 0.876

Q: And the normalized growth (locus YLR113W, strain HOG1, active compounds read low)?
A: 0.884

Q: And the normalized growth (locus YLR133W, strain CKI1, active compounds read low)?
A: 0.896

Q: What about the normalized growth (locus YLR403W, strain SFP1, active compounds read low) of the same compound?
A: 0.763

Q: And the normalized growth (locus YML070W, strain DAK1, active compounds read low)?
A: 0.726

Q: And the normalized growth (locus YMR001C, strain CDC5, active compounds read low)?
A: 1.01

Q: What about the normalized growth (locus YMR205C, strain PFK2 (second series), active compounds read low) of the same compound?
A: 0.805

Q: What about the normalized growth (locus YMR277W, strain FCP1, active compounds read low) of the same compound?
A: 1

Q: And the normalized growth (locus YNL006W, strain LST8, active compounds read low)?
A: 1

Q: And the normalized growth (locus YNL020C, strain ARK1, active compounds read low)?
A: 0.829

Q: And the normalized growth (locus YNL161W, strain CBK1, active compounds read low)?
A: 1

Q: And the normalized growth (locus YNL183C, strain NPR1, active compounds read low)?
A: 0.81

Q: And the normalized growth (locus YNL207W, strain RIO2, active compounds read low)?
A: 1

Q: What about the normalized growth (locus YNL222W, strain SSU72, active compounds read low) of the same compound?
A: 0.999

Q: What about the normalized growth (locus YNL307C, strain MCK1 (second series), active compounds read low) of the same compound?
A: 0.784

Q: What about the normalized growth (locus YOL078W, strain AVO1, active compounds read low) of the same compound?
A: 0.997

Q: What about the normalized growth (locus YOL136C, strain PFK27, active compounds read low) of the same compound?
A: 0.701

Q: What about the normalized growth (locus YOR061W, strain CKA2, active compounds read low) of the same compound?
A: 0.737

Q: What about the normalized growth (locus YOR119C, strain RIO1, active compounds read low) of the same compound?
A: 0.785

Q: And the normalized growth (locus YOR231W, strain MKK1, active compounds read low)?
A: 0.549 (active)

Q: And the normalized growth (locus YOR329C, strain SCD5, active compounds read low)?
A: 1.01

Q: What about the normalized growth (locus YPL031C, strain PHO85, active compounds read low) of the same compound?
A: 0.697

Q: What about the normalized growth (locus YPL153C, strain RAD53, active compounds read low) of the same compound?
A: 0.777

Q: What about the normalized growth (locus YPL204W, strain HRR25, active compounds read low) of the same compound?
A: 0.852

Q: What about the normalized growth (locus YPL209C, strain IPL1, active compounds read low) of the same compound?
A: 1.01

Q: And the normalized growth (locus YPL256C, strain CLN2, active compounds read low)?
A: 0.776 (active)

Q: And the normalized growth (locus YPR025C, strain CCL1, active compounds read low)?
A: 0.997

Q: What about the normalized growth (locus YPR106W, strain ISR1, active compounds read low) of the same compound?
A: 1.01

Q: And the normalized growth (locus YPR111W, strain DBF20, active compounds read low)?
A: 1

Q: And the normalized growth (strain NNK1, active compounds read low)?
A: 1.03

Q: And the normalized growth (strain TSCII, active compounds read low)?
A: 1.02

Q: Which normalized growth (locus YAL013W, strain DEP1, active compounds read low) does the source give for `O=C(Oc1ccc(F)cc1)c1cccs1` here?
A: 1.01

Q: What about the normalized growth (locus YBR229C, strain ROT2, active compounds read low) of the same compound?
A: 1.01

Q: What about the normalized growth [1] of the same compound?
A: 1.03

Q: What about the normalized growth (locus YDR150W, strain NUM1, active compounds read low) of the same compound?
A: 0.941

Q: What about the normalized growth (locus YEL061C, strain CIN8, active compounds read low) of the same compound?
A: 1

Q: What about the normalized growth (locus YGR078C, strain PAC10, active compounds read low) of the same compound?
A: 1.01

Q: What about the normalized growth [2] of the same compound?
A: 0.987

Q: What about the normalized growth (locus YHR087W, strain rtc3, active compounds read low) of the same compound?
A: 0.992

Q: What about the normalized growth (locus YJR043C, strain POL32, active compounds read low) of the same compound?
A: 1.03

Q: And the normalized growth (locus YJR075W, strain HOC1, active compounds read low)?
A: 0.986

Q: And the normalized growth (locus YLR039C, strain RIC1, active compounds read low)?
A: 1.05

Q: And the normalized growth (locus YLR058C, strain SHM2 (second series), active compounds read low)?
A: 0.995

Q: And the normalized growth (locus YLR085C, strain ARP6, active compounds read low)?
A: 0.992

Q: What about the normalized growth (locus YLR262C, strain YPT6, active compounds read low) of the same compound?
A: 0.967

Q: And the normalized growth (locus YML094W, strain GIM5, active compounds read low)?
A: 0.989

Q: What about the normalized growth (locus YMR219W, strain ESC1, active compounds read low) of the same compound?
A: 0.993

Q: And the normalized growth (locus YMR263W, strain SAP30, active compounds read low)?
A: 0.966

Q: And the normalized growth (locus YNL153C, strain GIM3, active compounds read low)?
A: 1.02

Q: And the normalized growth (locus YNL298W, strain CLA4 (second series), active compounds read low)?
A: 1.03

Q: And the normalized growth (locus YNL322C, strain KRE1, active compounds read low)?
A: 1

Q: What about the normalized growth (locus YNR030W, strain Alg12, active compounds read low) of the same compound?
A: 1.02

Q: What about the normalized growth (locus YPL055C, strain LGE1, active compounds read low) of the same compound?
A: 0.91

Q: And the normalized growth (locus YPL241C, strain CIN2, active compounds read low)?
A: 1

Q: What about the normalized growth (locus YPR135W, strain CTF4, active compounds read low) of the same compound?
A: 1.01
